Assay outcomes from PubChem.
SMARCA2 act = activators of SMARCA2 function; actives 1% (n = 370,000); MG213 cells, MMTV-luciferase reporter, dexamethasone, overnight; activation, % at 9.1 µM; AID 652017; in the data active = activation above about 7.8%
esBAF inh = SWI/SNF esBAF complex inhibition. AID 602393. reporter increase, % at 12.5 µM. mouse ES cells, Bmi1-luciferase knock-in reporter, 24 h; 100% = twice the neutral-well signal. actives 2% (n = 350,000); in the data active = activation above about 40%; inconclusive = no clear call, values can overlap the other calls;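 also: a rise in the Bmi1 reporter signal indicates esBAF inhibition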
HSF1 activator = increases HSF-1 driven luciferase reporter signal; activation, % at 9 µM; actives 1.7% (n = 300,000); NIH3T3-HGL HSF-1 luciferase reporter, MG132, 8 h; 100% = twice DMSO control signal; AID 504408;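 active = mean replicate activation of at least 50% with a set share of replicates each reaching 50%; inconclusive = only one of those two conditions met; inactive = mean below 50% and too few replicates reaching it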
Wnt act = Wnt/beta-catenin pathway activation | Wnt/beta-catenin reporter cell assay, activator, plate reader | activation, % at 9.35 µM | actives 1.2% (n = 300,000); in the data active = activation above about 30%, passing the limit was not always enough; inconclusive = no clear call, values can overlap the other calls
HSF1 inh = HSF1 inhibition. NIH3T3-HGL HSE-luciferase, MG132-induced, luminescence 8 h; stronger effect = lower value. activity change, negative = inhibition, % at 7.5 µM (by protocol). actives 0.77% (n = 300,000). AID 2098;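 active = more than half of replicate wells show activity change below -50%, luminescence cut by over half; inconclusive = some wells, but at most half, below -50%; inactive = no replicate well below -50%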;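 also: luciferase reports HSF-1 transcriptional activity via heat shock element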
MITF TRPM1 HTS = MITF TRPM1 promoter activation in melanoma cells. SK-MEL-5 TRPM1-promoter luciferase, 24 h; % of positive control, neutral wells = 0. activation, % at 12.5 µM. actives 0.75% (n = 300,000). AID 588334;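 active = mean activation of at least 80% with every replicate also reaching 80%; inconclusive = mean reaches 80% but some replicate falls short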
Numbers stand for hits; i = inactive; ? = inconclusive; nt = not tested or not shown. Shown are actives, neighbours in structure and some others; about 4.3% of the full set was active somewhere.

SMILES	SMARCA2 act	esBAF inh	HSF1 activator	Wnt act	HSF1 inh	MITF TRPM1 HTS
Cc1ccc(OCC(=O)Nc2ccc(N3CCN(S(C)(=O)=O)CC3)cc2)cc1C	i	nt	60.8	i	i	i
Cc1ccc(OCc2cc(C(=O)N3CCN(C4CCCCC4)CC3)no2)cc1C	i	55	i	i	i	i
Cc1ccc(-c2nc3ccccc3nc2NN)cc1	i	nt	i	44	i	nt
COc1ccc(CN(C)C[C@H]2OCCCC[C@@H](C)Oc3ccc(N(C)C)cc3C(=O)N([C@H](C)CO)C[C@@H]2C)cc1	nt	i	nt	nt	nt	nt
CCC(=O)Nc1ccc2c(c1)OC[C@@H](C)N(C(=O)CC)C[C@H](C)[C@@H](OC)CN(C)C2=O	nt	i	nt	nt	nt	nt
CO[C@@H]1CN(C)C(=O)c2cc(NC(=O)Nc3ccccc3Cl)ccc2OC[C@H](C)NC[C@@H]1C	nt	i	nt	nt	nt	nt
C[C@@H]1CN([C@@H](C)CO)C(=O)c2cccc(NS(=O)(=O)c3cn(C)cn3)c2O[C@@H]1CN(C)C(=O)NC1CCCCC1	nt	i	nt	nt	nt	nt
Cc1ccc(C(=O)OCC(=O)c2ccc(Cl)s2)s1	i	nt	60	nt	i	i
Cc1ccnc(NC(=O)c2cccc(S(=O)(=O)N3CCCc4ccccc43)c2)c1	i	nt	i	i	i	88
COc1ccc(/C=C/C(=O)NC(=S)NCc2ccccc2)cc1OC	i	nt	67.5	i	i	i
Cc1cccc(-c2cccc(NC(=O)C3CCCN(C(=O)c4cccnc4)C3)c2)c1 (stereo not given)	i	i	67	i	i	i
Cc1cc(/C=C(\C#N)c2nc3ccccc3[nH]2)c(C)n1C	i	nt	i	84	i	i
CN(C)S(=O)(=O)c1ccc(-c2csnn2)s1	i	i	i	i	-86	i
O=C(NC12CC3CC(CC(C3)C1)C2)c1ccc(-c2ccccc2Cl)o1	i	44.8	i	i	i	i
O=C(c1ccc(-c2nc3ccccc3s2)s1)N1CCOCC1	i	nt	i	i	i	nt
COc1ccc(-c2nnc(SCc3ccccc3F)o2)cc1OC	i	66	i	nt	i	i
CCn1c(Cc2ccccc2)nnc1SCC(=O)Nc1ccccc1O	i	i	50.7	i	i	i
CC(=O)Nc1ccc(Oc2ccccc2)cc1	i	i	i	i	i	i
CC(C)c1ccc(N(C(=O)c2csnn2)C(C(=O)NC(C)(C)C)c2ccncc2)cc1 (stereo not given)	i	58	66	nt	i	i
CCCOC(=O)c1ccc(NC(=O)C2CCCO2)cc1 (stereo not given)	i	50	i	nt	i	nt
COc1cc(NS(=O)(=O)c2ccc(NC(=S)NC(=O)/C=C/c3ccc(OC)c(OC)c3)cc2)ncn1	i	i	i	i	-55.0	i
C[C@@H]1CN([C@H](C)CO)C(=O)c2cccc(NS(=O)(=O)c3ccc(F)cc3)c2O[C@@H]1CN(C)Cc1ccc(C(F)(F)F)cc1	nt	i	nt	nt	nt	nt
Cc1nc(C)c(-c2ccc(SCc3ccc([N+](=O)[O-])cc3)nn2)s1	i	i	52.3	i	i	i
C[C@H]1CN([C@@H](C)CO)C(=O)c2cccc(NC(=O)C3CCOCC3)c2O[C@@H]1CN(C)Cc1ccc2c(c1)OCO2	nt	i	nt	nt	nt	nt
O=C(Nc1ccccc1OC(=O)c1ccc(Cl)cc1)c1ccc(Cl)cc1	i	65.0	i	?	i	i
SMILES	SMARCA2 act	esBAF inh	HSF1 activator	Wnt act	HSF1 inh	MITF TRPM1 HTS
O=C(Nc1cnccn1)c1cccs1	i	i	i	nt	i	i
CC(C)NC(=O)Nc1ccc2c(c1)C(=O)N([C@H](C)CO)C[C@@H](C)[C@@H](CN(C)Cc1ccc3c(c1)OCO3)OCCCC[C@H](C)O2	nt	i	nt	nt	nt	nt
CCOC(=O)c1cc2c(s1)-c1ccccc1CC2	i	57	i	i	i	i
CC(NC(=O)c1ccco1)c1nc(-c2ccc(Cl)cc2)no1 (stereo not given)	i	i	i	i	i	i
CCCCOc1ccc(N2CC(C(=O)NCCc3ccc(OC)c(OC)c3)CC2=O)cc1 (stereo not given)	i	nt	i	i	-82.4	i
O=C(C[C@@H]1C=C[C@@H](NC(=O)Nc2cc(F)ccc2F)[C@@H](CO)O1)NCc1ccc2c(c1)OCO2	nt	i	nt	nt	nt	nt
N#CCCN(C(=O)c1cc2c(s1)-c1ccccc1S(=O)(=O)C2)c1ccccc1	i	i	i	i	i	i
COc1cc(/C=C(/C(=O)c2cccs2)c2nc3ccccc3[nH]2)ccc1O	i	?	82.0	nt	i	i
Fc1ccc(-n2nnc(-c3cccnc3Cl)n2)cc1	i	i	i	i	i	i
O=C(Nc1ccccn1)c1ccc(S(=O)(=O)N2CCCCC2)cc1	i	i	i	i	i	91
CN1CCN(C(=O)C[C@@H]2CC[C@H]3[C@@H](COC[C@@H](O)CN3C(=O)c3ccc(F)cc3)O2)CC1	nt	i	nt	nt	nt	nt
CO[C@@H]1CN(C)C(=O)c2cc(NS(=O)(=O)CC(F)(F)F)ccc2OC[C@@H](C)N(Cc2nccs2)C[C@@H]1C	nt	i	nt	nt	nt	nt
C[C@H]1CN([C@@H](C)CO)C(=O)c2cc(NS(=O)(=O)c3cccs3)ccc2O[C@H]1CN(C)S(=O)(=O)c1cccs1	nt	i	nt	nt	nt	nt
COc1cc(C(c2c(C)[nH][nH]c2=O)c2c(C)[nH][nH]c2=O)ccc1OC(=O)c1cccc([N+](=O)[O-])c1	i	nt	nt	nt	nt	i
COc1cc(C(=O)NCCSc2ccc(F)cc2)cc(OC)c1OC	i	i	66	i	i	i
COc1ccc(NS(=O)(=O)c2ccc3nc(COc4cccc5ccccc45)[nH]c3c2)cc1	i	nt	i	nt	i	i
COc1ccc(S(=O)(=O)N(C)C[C@@H]2Oc3ccc(NS(C)(=O)=O)cc3CC(=O)N([C@@H](C)CO)C[C@@H]2C)cc1	nt	i	nt	nt	nt	nt
O=C(CCCCCn1c(=S)[nH]c2ccc(N3CCOCC3)cc2c1=O)NCc1ccc(Cl)cc1	i	i	i	i	i	i
COc1cccc(NC(=O)c2csc3c2CCCC3)c1	i	69	i	46	i	95
CC(=O)Nc1cc[n+](C(C)C(=O)c2ccccc2)cc1 (stereo not given)	i	i	i	i	-67.8	nt
C/C(=N\Nc1cccc([N+](=O)[O-])c1)c1cc(F)ccc1O	i	nt	i	i	i	i
Cc1ccsc1C(=O)OCc1csc(-c2ccccc2)n1	i	i	59	nt	i	i
CC(=O)Nc1ccc2nc(NC(=O)c3ccc([N+](=O)[O-])s3)sc2c1	nt	nt	i	nt	i	nt
C[C@H]1CN([C@@H](C)CO)C(=O)c2cc(C#CCN(C)C)cnc2O[C@@H]1CN(C)S(=O)(=O)c1ccccc1	nt	i	nt	nt	nt	nt
Cc1ccc2c(COC(=O)c3ccccc3Cl)cc(=O)oc2c1	i	70.9	100.7	i	i	180.8
SMILES	SMARCA2 act	esBAF inh	HSF1 activator	Wnt act	HSF1 inh	MITF TRPM1 HTS
CC(=O)Nc1cccc(NC(=O)c2ccc3[nH]c(C)c(C)c3c2)c1	i	49	i	i	i	i
CO[C@@H]1CN(C)C(=O)c2cc(NC(=O)c3cnccn3)ccc2OC[C@@H](C)N(C(C)=O)C[C@@H]1C	nt	i	nt	nt	nt	nt
CNC(=S)N/N=C/c1c(C)nn(-c2ccccc2)c1Cl	i	nt	i	nt	i	i
C[C@H](NC(=O)[C@@H]1N[C@@H]2c3ccc(C4=CCCCC4)c(=O)n3C[C@@H]2[C@H]1CO)c1ccccc1	nt	i	nt	nt	nt	nt
O=C(Nc1cccnc1)c1cc(-c2ccc(Br)cc2)on1	i	i	i	50	i	nt
COc1ccccc1C1N(c2cc(Cl)ccc2OC)C(=O)C2CCCN21 (stereo not given)	i	i	i	i	i	i
COc1ccc(OC)c(Cc2nnc(CCC(=O)N3CCCCC3c3nccs3)o2)c1 (stereo not given)	nt	48	i	40	i	i
